Consider five compounds from PubChem BioAssay.

Each structure is given as a SMILES string. Inconclusive results are not listed. The source made the active and inactive calls.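 How the source made its calls, unless noted: active means binding below the plate cutoff, the plate median minus 3 SD, with a reading above zero; inconclusive means below the plate cutoff but reading exactly zero; inactive means the rest.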

The inhibition is the relative decrease from the control value, in per cent.

The nature of assay [1]: rapamycin-like changes in RPL19A-GFP expression – cell-based, S. cerevisiae, multiplex flow cytometry, primary screen (AID 1862; in the data active means percent of DMSO control GFP below about 86%;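 further: lower values mimic rapamycin by blocking the RPL19A rise seen in DMSO cells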). Conditions: S. cerevisiae RPL19A-GFP strain, flow cytometry fluorescence, 3 h; at 10 µM; stronger effect = lower value. On the technique in general: In flow cytometry, cells or beads pass a laser one at a time.
The nature of assay [2]: TOR pathway GLN3 branch reporter MEP2-GFP changes – S. cerevisiae, multiplex flow cytometry, primary screen (AID 1867;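 active means GFP response, as percent of the DMSO control, above the screen-wide mean plus 3 SD, about 139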;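 further: median GFP channel fluorescence of barcode-gated MEP2-GFP cells measured by flow cytometry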). Conditions: S. cerevisiae MEP2-GFP strain, 3 h, at 10 µM, stronger effect = higher value, 100% means same as DMSO wells.
The nature of assay [3]: TOR pathway RTG branch CIT2 reporter changes – S. cerevisiae, GFP fusion, multiplex flow cytometry, primary screen (AID 1870;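 active means percent response above a set limit, the screen-wide mean plus 3 SD, cut at about 130% in these data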;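 further: barcoded CIT2-GFP strain pooled with four other GFP strains with rapamycin as positive control; median GFP fluorescence per well over plate mean of DMSO wells so 100% = DMSO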). Conditions: S. cerevisiae CIT2-GFP expression, 3 h, at 10 µM, stronger effect = higher value.
The nature of assay [4]: TOR pathway LAP4-GFP level changes – S. cerevisiae, multiplex flow cytometry, primary screen (AID 1873;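 active means GFP signal, as percent of the solvent control, above the screen mean plus 3 SD, about 149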). Conditions: S. cerevisiae LAP4-GFP expression, 3 h, at 10 µM, stronger effect = higher value.
The nature of assay [5]: yeast AGP1-GFP level changes, GLN3 branch – cell-based, multiplex flow cytometry, S. cerevisiae, primary screen (AID 1887;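 active means GFP signal above the screen-wide mean plus 3 SD, that is over about 124.5% of the solvent control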;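 further: AGP1-GFP fusion strain of S. cerevisiae within a five-strain barcoded multiplex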). Conditions: 3 h, at 10 µM, stronger effect = higher value.
A short description of assay [6]: reduced mouse 2C T cell binding to pMHC/ICAM-1 vesicles – MLPCN validation set, flow cytometry, LFA-1/ICAM-1 modulator project, pilot screen (AID 2523;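 active means response below a set limit, under 55% cells CD8-positive and vesicle-bound, and CD8 cells' 90th-percentile brightness under 279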;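 on vesicle binding response: mean PE anti-B7-1 fluorescence of CD8+ cells relative to row control; 100% = QL9-loaded vesicles with DMSO vehicle in the same plate row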). To be noted: 2C mouse CD8+ T cells, at 7 µM, stronger effect = lower value; double positive events: measured here: CD8+/vesicle+ event percentage.
In assay [7] the target is Integrin beta-1 (Homo sapiens) + Integrin alpha-4 (Homo sapiens) (UniProt P13612+P05556). The experiment in a line: alpha4beta1 integrin LIBS antibody binding reduction – U937 cells, HUTS-21 mAb, flow cytometry, validation set, VLA-4 allosteric modulator project, pilot screen (AID 2674;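 active means inhibition above 50%, about 3 SD of the validation set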;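 further: antibody binding induced by the VLA-4 ligand LDV present at three times its Kd; 0% = LDV ligand with antibody and no compound and 100% = antibody without LDV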). Conditions: HUTS-21 LIBS mAb binding, at 6.7 µM, stronger effect = higher value, binding induced by LDV ligand.
Integrin beta-1 (Homo sapiens) + Integrin alpha-4 (Homo sapiens), sequence (P05556 whole entry, looked up): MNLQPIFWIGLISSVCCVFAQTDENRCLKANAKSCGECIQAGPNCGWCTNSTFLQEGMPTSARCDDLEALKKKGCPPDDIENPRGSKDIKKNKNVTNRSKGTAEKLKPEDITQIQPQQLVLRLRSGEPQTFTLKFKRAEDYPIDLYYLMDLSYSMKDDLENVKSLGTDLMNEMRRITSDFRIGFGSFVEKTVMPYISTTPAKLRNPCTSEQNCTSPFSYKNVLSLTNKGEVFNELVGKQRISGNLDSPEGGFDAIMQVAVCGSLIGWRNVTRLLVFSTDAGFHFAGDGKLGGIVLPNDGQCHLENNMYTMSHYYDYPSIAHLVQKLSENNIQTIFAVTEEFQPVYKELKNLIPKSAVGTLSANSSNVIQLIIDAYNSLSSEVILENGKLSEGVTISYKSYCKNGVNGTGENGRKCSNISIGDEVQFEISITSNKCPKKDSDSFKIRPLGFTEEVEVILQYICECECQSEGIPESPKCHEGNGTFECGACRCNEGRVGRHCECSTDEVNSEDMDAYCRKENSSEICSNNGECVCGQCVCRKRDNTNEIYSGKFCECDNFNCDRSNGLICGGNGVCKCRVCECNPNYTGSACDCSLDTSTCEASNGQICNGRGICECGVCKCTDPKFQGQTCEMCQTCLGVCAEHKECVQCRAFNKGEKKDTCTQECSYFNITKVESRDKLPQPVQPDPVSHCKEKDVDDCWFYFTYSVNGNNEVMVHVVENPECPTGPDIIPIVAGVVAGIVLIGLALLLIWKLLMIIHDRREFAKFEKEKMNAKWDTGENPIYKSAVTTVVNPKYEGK
Integrin beta-1 (Homo sapiens) + Integrin alpha-4 (Homo sapiens), sequence (P13612 whole entry, looked up): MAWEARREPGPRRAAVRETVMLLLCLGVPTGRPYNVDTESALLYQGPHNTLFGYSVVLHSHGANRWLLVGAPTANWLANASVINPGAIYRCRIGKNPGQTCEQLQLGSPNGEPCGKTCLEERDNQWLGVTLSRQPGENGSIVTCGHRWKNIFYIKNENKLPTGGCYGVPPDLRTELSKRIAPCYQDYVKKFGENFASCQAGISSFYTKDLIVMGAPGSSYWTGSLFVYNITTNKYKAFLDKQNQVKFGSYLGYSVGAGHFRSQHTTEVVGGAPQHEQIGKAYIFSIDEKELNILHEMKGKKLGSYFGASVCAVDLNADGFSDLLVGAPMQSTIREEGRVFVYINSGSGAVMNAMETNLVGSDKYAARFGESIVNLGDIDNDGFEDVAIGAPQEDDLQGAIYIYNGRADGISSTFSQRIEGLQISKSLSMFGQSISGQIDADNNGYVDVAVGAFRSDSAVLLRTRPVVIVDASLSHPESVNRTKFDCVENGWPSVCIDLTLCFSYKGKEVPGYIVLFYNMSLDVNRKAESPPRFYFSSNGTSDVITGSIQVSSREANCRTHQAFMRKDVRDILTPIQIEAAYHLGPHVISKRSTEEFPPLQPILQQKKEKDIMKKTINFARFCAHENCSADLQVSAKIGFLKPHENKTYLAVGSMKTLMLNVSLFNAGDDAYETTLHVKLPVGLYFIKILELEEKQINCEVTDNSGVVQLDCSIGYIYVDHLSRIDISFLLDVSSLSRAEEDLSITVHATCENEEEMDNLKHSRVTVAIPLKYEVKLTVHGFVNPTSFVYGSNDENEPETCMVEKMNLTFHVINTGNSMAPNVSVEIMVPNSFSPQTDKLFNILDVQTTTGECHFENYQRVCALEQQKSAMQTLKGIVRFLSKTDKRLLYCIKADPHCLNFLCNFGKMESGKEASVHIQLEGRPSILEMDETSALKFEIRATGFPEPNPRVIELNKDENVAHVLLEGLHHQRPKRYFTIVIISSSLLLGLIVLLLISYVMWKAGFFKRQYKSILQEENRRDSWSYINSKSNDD

Assay [8] is described as follows: calorie-restriction mimetic ROS inhibitors, yeast – validation compound set, pilot screen (AID 2706;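 active means superoxide response below 65% of plate, a cut near 3 SD across the whole screen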;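 further: yeast exposed to compound for one week at 30 degrees C before staining; 100% = mean of all compound wells on the same plate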). Conditions: S. cerevisiae aging, superoxide DHE fluorescence; at 10 µM; stronger effect = lower value.
In assay [9] the target is Beta-adrenergic receptor kinase 1 (Homo sapiens) (UniProt P25098). The experiment in a line: GRK2 binders displacing RNA aptamer, biochemical, validation, human GRK2, bead flow cytometry (AID 488806;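 active means aptamer binding inhibition above 30%, about 3 SD of noise from non-fluorescent compounds; inactive means inhibition at or below 30%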). Conditions: bead-bound GRK2, FAM-aptamer displacement, at 10 µM, stronger effect = higher value.
Beta-adrenergic receptor kinase 1 (Homo sapiens), sequence (P25098 whole entry, looked up): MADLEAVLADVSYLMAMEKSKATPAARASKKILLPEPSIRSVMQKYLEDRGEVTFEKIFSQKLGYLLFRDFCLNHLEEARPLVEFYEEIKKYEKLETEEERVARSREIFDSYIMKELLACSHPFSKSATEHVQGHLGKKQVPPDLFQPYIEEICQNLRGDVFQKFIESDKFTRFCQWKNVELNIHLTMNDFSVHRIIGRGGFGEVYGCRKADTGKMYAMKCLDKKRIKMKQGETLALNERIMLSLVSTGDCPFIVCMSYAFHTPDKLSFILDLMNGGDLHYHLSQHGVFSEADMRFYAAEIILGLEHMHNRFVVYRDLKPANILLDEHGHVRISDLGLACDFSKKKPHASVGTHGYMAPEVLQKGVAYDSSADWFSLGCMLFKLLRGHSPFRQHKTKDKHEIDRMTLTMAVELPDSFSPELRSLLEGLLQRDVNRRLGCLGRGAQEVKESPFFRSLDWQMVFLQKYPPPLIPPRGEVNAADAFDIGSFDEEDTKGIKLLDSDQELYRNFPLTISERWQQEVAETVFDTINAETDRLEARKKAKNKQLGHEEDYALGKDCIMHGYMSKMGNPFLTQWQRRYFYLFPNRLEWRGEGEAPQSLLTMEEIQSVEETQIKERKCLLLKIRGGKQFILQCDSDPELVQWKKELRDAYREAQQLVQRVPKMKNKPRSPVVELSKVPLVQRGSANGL
In assay [10] the target is Beta-2 adrenergic receptor (Homo sapiens) (UniProt P07550). The experiment in a line: agonist-induced loss of surface beta2AR – cell-based, FAP fluorogen, flow cytometry, validation set, pilot screen (AID 504459;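 active means percent response above 42, roughly 3 SD of non-fluorescent test compounds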;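 further: agonist-driven loss of surface beta2AR via internalization measured by FAP dye flow cytometry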). To be noted: Am2.2-beta2AR cells, at 10 µM, stronger effect = higher value.
Beta-2 adrenergic receptor (Homo sapiens), sequence (P07550 whole entry, looked up): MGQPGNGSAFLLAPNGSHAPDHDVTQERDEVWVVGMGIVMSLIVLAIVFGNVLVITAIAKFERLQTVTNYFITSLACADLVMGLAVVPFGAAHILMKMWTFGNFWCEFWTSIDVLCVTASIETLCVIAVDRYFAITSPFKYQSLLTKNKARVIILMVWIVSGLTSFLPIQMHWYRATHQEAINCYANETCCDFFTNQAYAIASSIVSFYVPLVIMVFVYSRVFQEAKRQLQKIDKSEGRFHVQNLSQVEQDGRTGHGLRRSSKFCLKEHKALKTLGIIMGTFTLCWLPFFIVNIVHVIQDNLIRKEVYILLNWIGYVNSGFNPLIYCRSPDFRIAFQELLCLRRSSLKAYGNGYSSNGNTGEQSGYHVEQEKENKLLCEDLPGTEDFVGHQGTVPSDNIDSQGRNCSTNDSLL
The target of assay [11] is AP-2 complex subunit beta (Homo sapiens) (UniProt P63010). The assay is described as follows: beta-arrestin/AP2 interaction blockers – biochemical, validation set, GST-AP2 beads, flow cytometry, pilot screen (AID 504541;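 active means inhibition above 54%, about 3 SD of non-fluorescent compounds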;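 further: AP2 carries R879A mutation and is captured from E. coli lysate; bead-bound FITC arrestin peptide fluorescence measuring arrestin peptide binding to AP2; 0% = DMSO wells and 100% = excess unlabeled arrestin peptide control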). To be noted: FITC arrestin peptide, at 10 µM, stronger effect = higher value, AP2 beta2 appendage fragment, R879A mutant.
AP-2 complex subunit beta (Homo sapiens), sequence (P63010 whole entry, looked up, the tested form may be a part, one chain of several): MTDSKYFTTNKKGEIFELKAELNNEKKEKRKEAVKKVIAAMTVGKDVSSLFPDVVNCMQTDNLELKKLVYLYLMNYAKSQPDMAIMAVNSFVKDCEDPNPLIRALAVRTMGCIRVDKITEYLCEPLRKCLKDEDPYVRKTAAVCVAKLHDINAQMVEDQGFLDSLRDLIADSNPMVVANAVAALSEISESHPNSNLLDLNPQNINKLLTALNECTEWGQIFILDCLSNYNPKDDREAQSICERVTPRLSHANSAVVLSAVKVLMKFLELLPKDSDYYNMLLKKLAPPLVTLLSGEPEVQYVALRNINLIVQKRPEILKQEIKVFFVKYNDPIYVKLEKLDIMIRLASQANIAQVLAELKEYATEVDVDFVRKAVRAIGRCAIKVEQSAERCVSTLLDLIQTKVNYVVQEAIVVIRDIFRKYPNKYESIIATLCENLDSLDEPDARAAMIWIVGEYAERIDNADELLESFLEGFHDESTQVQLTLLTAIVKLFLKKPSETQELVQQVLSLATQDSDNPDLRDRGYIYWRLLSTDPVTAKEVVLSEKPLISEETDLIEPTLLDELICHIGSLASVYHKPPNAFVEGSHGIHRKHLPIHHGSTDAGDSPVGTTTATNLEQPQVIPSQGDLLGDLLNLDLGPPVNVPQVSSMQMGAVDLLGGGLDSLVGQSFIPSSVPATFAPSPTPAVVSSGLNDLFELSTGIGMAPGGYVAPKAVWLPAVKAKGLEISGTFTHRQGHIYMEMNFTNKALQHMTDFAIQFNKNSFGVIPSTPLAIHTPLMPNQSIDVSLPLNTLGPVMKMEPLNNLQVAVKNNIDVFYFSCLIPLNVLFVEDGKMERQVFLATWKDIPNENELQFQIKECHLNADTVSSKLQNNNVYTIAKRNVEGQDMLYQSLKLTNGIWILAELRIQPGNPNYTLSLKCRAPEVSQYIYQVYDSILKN
Assay [12] is described as follows: cytosolic pH regulators acting via V-ATPase – S. cerevisiae, pHLuorin, HTS validation (AID 504600; in the data active means response above about 15%;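 further: plate controls were DMSO for no effect and reference compound for full effect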). To be noted: V-ATPase proton transport, at 10 µM, stronger effect = higher value.
Assay [13] has as its system anti-desmoglein-3 scFv antibody binding to human DSG3. The assay is described as follows: blockers of pathogenic pemphigus antibody–desmoglein-3 binding – biochemical, validation compound set, bead-based, flow cytometry, pilot screen (AID 588368).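 Further: signal is the median channel fluorescence of bead-bound GFP antibody.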 Conditions: Protein G beads, DSG3-Fc, scFv-GFP binding, at 10 µM, stronger effect = lower value.
Assay [14] is described as follows: Nile Red efflux blockade in pump-expressing yeast – validation compound set, multiplex, phenotypic, pilot screen (AID 588506;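 active means efflux inhibition above 0.42, the validation set average plus 4 SD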;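 further: Nile Red retained in cells so higher fluorescence means more efflux inhibition; 0 = negative control wells and 1 = enniatin B 25 µM full block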). To be noted: S. cerevisiae pump-expressing triplex, Nile Red efflux flow cytometry; at 10 µM; stronger effect = higher value; the pumps come from Candida albicans.
In assay [15] the target is ATP-binding cassette sub-family B member 6 (Homo sapiens) (UniProt Q9NP58). The experiment in a line: blockers of ABCB6-driven porphyrin uptake – K562-ABCB6 cells, flow cytometry, validation set, pilot screen (AID 588550;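 active means inhibition above the screen-wide mean plus 3 SD, about 51%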;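 further: 0% = DMSO wells and 100% = benzethonium chloride 70 µM positive control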). Conditions: K562-ABCB6 porphyrin accumulation, 1 h, at 10 µM, stronger effect = higher value.
ATP-binding cassette sub-family B member 6 (Homo sapiens), sequence (Q9NP58 whole entry, looked up): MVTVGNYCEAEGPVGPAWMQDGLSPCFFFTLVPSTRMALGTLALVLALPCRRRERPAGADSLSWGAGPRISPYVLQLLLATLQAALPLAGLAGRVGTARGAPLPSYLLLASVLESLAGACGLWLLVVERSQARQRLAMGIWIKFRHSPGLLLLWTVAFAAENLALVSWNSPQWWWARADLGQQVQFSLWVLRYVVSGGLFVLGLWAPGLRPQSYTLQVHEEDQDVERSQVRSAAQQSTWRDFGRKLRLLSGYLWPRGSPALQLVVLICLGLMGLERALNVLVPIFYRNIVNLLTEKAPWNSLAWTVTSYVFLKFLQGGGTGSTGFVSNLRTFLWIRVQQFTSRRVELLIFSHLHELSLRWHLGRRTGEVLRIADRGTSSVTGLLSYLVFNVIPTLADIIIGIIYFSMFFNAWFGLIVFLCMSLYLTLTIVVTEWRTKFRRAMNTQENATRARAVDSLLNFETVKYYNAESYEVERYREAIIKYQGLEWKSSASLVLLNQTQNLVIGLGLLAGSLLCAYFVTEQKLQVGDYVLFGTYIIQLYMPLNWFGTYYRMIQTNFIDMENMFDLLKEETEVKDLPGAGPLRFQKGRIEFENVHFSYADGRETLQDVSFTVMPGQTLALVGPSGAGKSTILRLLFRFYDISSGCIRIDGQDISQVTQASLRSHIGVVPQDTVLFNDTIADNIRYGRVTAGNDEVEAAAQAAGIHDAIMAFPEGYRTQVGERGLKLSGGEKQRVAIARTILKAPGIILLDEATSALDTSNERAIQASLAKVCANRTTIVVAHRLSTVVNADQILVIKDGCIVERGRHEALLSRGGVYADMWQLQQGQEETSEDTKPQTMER
The nature of assay [16]: AML differentiation inducers, ER-HoxA9 marrow cells – cell-based, GFP/MAC1 double positive, flow cytometry, validation set, primary screen (AID 588685;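 active means differentiation response of at least 50%, scaled between solvent and reference control, from cells with both markers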;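 further: compound exposure lasts four days before antibody staining and flow analysis; 0% = DMSO wells and 100% = 5 µM fulvestrant positive control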). Conditions: stronger effect = higher value, normalized: vehicle 0, fulvestrant 100.

Regarding `O=c1oc2c(CN3CCCCC3)c(O)ccc2c2c1CCCCC2`, the percent of DMSO control GFP in [1] was 102% (inactive). Moreover, the GFP response vs DMSO in assay [2] is 102% (inactive); in [4], 107% (inactive). Moreover, the percent response of DMSO control in assay [3] was 102% (inactive). For the same compound, the GFP response, % of DMSO in assay [5] was 107% (inactive). The double positive events in assay [6] is 59.1%. The vesicle binding response in [6] is 136% (inactive). The inhibition was 6.95% (inactive) in assay [7], -7.24% (inactive) in assay [11] and 4% (inactive) in assay [15]. Also, the superoxide response (% of plate) in assay [8] was 102% (inactive). Further, the aptamer binding inhibition in [9] is 1% (inactive). Further, the response was -8.88% (inactive) in [10] and 3.83% (inactive) in assay [12]. The binding (% of control) in assay [13] was 96.4% (inactive). Also, in [14], the efflux inhibition (fraction of control) was -0.16 (inactive). Also, the differentiation response in assay [16] was 8.59% (inactive).

With `COc1cc(CO)ccc1OCc1nnnn1-c1ccc(C)cc1`, the percent of DMSO control GFP in assay [1] was 102% (inactive). In addition, the GFP response vs DMSO in [2] is 105% (inactive); in assay [4], 95.9% (inactive). In [3], the percent response of DMSO control was 102% (inactive). For the same compound, the GFP response, % of DMSO in assay [5] was 101% (inactive). This compound also displayed a double positive events in assay [6] of 58.4%. Besides, in [6], the vesicle binding response was 163% (inactive). Also, the inhibition is 2.93% (inactive) in assay [7], -5.08% (inactive) in assay [11] and -8% (inactive) in assay [15]. The superoxide response (% of plate) in assay [8] is 107% (inactive). Further, in assay [9], the aptamer binding inhibition is -1% (inactive). The response was 6.38% (inactive) in [10] and 10.4% (inactive) in assay [12]. For the same compound, the binding (% of control) in assay [13] is 97.3% (inactive). For the same compound, the efflux inhibition (fraction of control) in assay [14] was 0.64 (active). The differentiation response in [16] was -1.65% (inactive).

Turning to `O=c1c(C(c2ccccc2)c2c(O)sc3ccccc3c2=O)c(O)sc2ccccc12`, in assay [1], the percent of DMSO control GFP is 93.8% (inactive). Also, the figures for the GFP response vs DMSO in assay [2] and in assay [4] were 97.6% (inactive) and 112% (inactive), respectively. Moreover, the percent response of DMSO control in [3] is 91.8% (inactive). Besides, in [5], the GFP response, % of DMSO is 113% (inactive). The compound further had a double positive events in [6] of 71.3%. Further, the vesicle binding response in assay [6] was 187% (inactive). Further, the inhibition is 15.9% (inactive) in assay [7], -1.26% (inactive) in assay [11] and -30% (inactive) in assay [15]. The superoxide response (% of plate) in assay [8] is 90.1% (inactive). Moreover, the aptamer binding inhibition in assay [9] is 1% (inactive). The response in [10] was -1.18% (inactive); in assay [12], 0.43% (inactive). The binding (% of control) in [13] was 107% (inactive). Besides, in assay [14], the efflux inhibition (fraction of control) is -0.13 (inactive). In addition, the differentiation response in assay [16] was 37.4% (inactive).

Turning to `O=C(CCc1ccccc1)Nc1ccccc1C(F)(F)F`, the percent of DMSO control GFP in assay [1] is 103% (inactive). The GFP response vs DMSO in assay [2] is 105% (inactive); in assay [4], 94.7% (inactive). In addition, the percent response of DMSO control in [3] was 107% (inactive). For the same compound, the GFP response, % of DMSO in [5] was 103% (inactive). Further, the double positive events in assay [6] came out at 64.1%. Also, the vesicle binding response in [6] is 240% (inactive). In addition, the values for the inhibition in [7], in [11] and in assay [15] were 2.66% (inactive), -5.17% (inactive) and -2% (inactive), respectively. For the same compound, the superoxide response (% of plate) in assay [8] is 96.3% (inactive). Further, the aptamer binding inhibition in [9] is 1% (inactive). Besides, the response in assay [10] is -5.39% (inactive); in [12], 2.37% (inactive). Moreover, in [13], the binding (% of control) is 100% (inactive). Also, in [14], the efflux inhibition (fraction of control) is 0.18 (inactive). Moreover, the differentiation response in [16] is 0.24% (inactive).

As for `NS(=O)(=O)c1cc(C2(O)NC(=O)c3ccccc32)ccc1Cl` (stereo not given), the percent of DMSO control GFP in assay [1] was 101% (inactive). In addition, the values for the GFP response vs DMSO in [2] and in assay [4] were 117% (inactive) and 78.7% (inactive), respectively. Also, the percent response of DMSO control in assay [3] is 115% (inactive). Moreover, the GFP response, % of DMSO in [5] was 89.6% (inactive). The compound further registered a double positive events in assay [6] of 58.2%. Besides, the vesicle binding response in assay [6] was 252% (inactive). The results for the inhibition in [7], in [11] and in [15] were -16.8% (inactive), -17.4% (inactive) and 9% (inactive), respectively. Also, the superoxide response (% of plate) in assay [8] is 110% (inactive). For the same compound, the aptamer binding inhibition in assay [9] is -6% (inactive). Also, the values for the response in assay [10] and in assay [12] were -3.96% (inactive) and 1.36% (inactive), respectively. Moreover, the binding (% of control) in [13] is 105% (inactive). Also, the efflux inhibition (fraction of control) in [14] is -0.13 (inactive). Further, the differentiation response in assay [16] is 4.09% (inactive).
